PubChem BioAssay (Tox21)
Results filed as inconclusive are left out. Entries that show only a call come without a potency. Values without a mark were called inactive. The source made the active and inactive calls. Unless noted, the call rests on the fitted dose curve; in most records, active means well fitted curve in the direction sought with a large enough effect in the repeat runs; inconclusive means weak or mixed curves; inactive means no such curve, though single readings can be large; an effect the other way counts as inactive or inconclusive.

Columns and labels:
[1] = qHTS assay to identify aromatase inhibitors - cell viability counter screen (AID 743084);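 further: cells stimulated with testosterone during compound exposure; nearly all actives have a fitted effect of over 55% in size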
[2] = biological target: Aryl hydrocarbon receptor (Homo sapiens) (UniProt P35869); assay: qHTS assay to identify small molecule that activate the aryl hydrocarbon receptor (AhR) signaling pathway (AID 743085);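 further: HG2L7.5c1 human HepG2 liver cells with stably integrated DRE-driven firefly reporter; series mostly up to about 70 µM; nearly all actives have a fitted effect of over 15% in size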
Chain of Aryl hydrocarbon receptor (Homo sapiens) (P35869 whole entry, looked up): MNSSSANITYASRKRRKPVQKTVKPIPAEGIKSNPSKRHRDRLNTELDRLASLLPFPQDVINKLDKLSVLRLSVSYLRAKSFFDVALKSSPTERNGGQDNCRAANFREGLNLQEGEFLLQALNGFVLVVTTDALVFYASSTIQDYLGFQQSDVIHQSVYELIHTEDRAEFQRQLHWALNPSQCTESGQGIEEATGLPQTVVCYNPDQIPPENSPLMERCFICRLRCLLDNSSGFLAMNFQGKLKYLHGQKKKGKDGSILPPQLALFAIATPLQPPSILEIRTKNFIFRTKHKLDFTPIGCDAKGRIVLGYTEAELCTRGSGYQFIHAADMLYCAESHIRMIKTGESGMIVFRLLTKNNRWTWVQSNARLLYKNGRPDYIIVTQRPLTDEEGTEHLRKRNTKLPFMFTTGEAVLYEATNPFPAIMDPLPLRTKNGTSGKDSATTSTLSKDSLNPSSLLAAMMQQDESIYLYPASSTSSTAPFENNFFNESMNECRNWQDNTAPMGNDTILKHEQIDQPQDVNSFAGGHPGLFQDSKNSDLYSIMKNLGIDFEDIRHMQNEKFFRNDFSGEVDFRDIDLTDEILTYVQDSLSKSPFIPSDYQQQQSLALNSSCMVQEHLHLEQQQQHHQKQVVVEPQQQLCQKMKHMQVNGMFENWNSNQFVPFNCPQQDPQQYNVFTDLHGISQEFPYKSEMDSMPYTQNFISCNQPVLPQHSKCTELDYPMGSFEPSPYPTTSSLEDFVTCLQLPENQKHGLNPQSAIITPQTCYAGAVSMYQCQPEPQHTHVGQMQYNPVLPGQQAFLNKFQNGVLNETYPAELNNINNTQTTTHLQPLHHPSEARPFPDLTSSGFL
How it was run: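 HepG2 cells stably carrying a 20-DRE firefly luciferase reporter (HG2L7.5c1) treated with compound for 24 hr at 37C. Luciferase read by ONE-Glo luminescence, with CellTiter-Fluor viability read first.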

[3] = qHTS assay to identify small molecule that activate the aryl hydrocarbon receptor (AhR) signaling pathway - cell viability counter screen (AID 743086);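 further: HepG2 liver cells carrying the AhR DRE luciferase reporter; series mostly up to about 70 µM; nearly all actives have a fitted effect of over 45% in size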
How it was run: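 HepG2-AhR-luc (HG2L7.5c1) cells, 4000/well, were preincubated 5 h at 37C, exposed to compound in qHTS format for 24 hr at 37C, then given CellTiter-Fluor for 30 min; viability was read as fluorescence in the reporter wells.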

[4] = qHTS assay for small molecule agonists of the antioxidant response element (ARE) signaling pathway (AID 743202; active means well fitted activation curve with a large enough effect in the signal ratio in the repeat runs, not every such curve was filed as active; the % refers to the signal ratio)
How it was run: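 Following a 16 h, 37 C exposure of reporter HepG2 cells (ARE-driven beta-lactamase, 2,000 cells/well) to compounds, FRET substrate was applied for 2 h at room temperature and fluorescence intensity recorded.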

[5] = qHTS assay for small molecule agonists of the antioxidant response element (ARE) signaling pathway - cell viability counter screen (AID 743203; calls by dose curve; further: nearly all actives have a fitted effect of over 55% in size; further: potency means the concentration at half of the fitted maximal effect)
How it was run: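 Luminescence read-out (CellTiter-Glo, 30 min at room temperature) measured cell viability in the same wells as the ARE beta-lactamase reporter. HepG2 ARE-bla cells were treated with compounds for 16 hrs at 37C/5% CO2.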

[6] = qHTS assay for small molecule activators of the heat shock response signaling pathway - cell viability counter screen (AID 743209); further: nearly all actives have a fitted effect of over 50% in size
How it was run: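 HSE-bla HeLa; 1500 cells/well; overnight 37 C, 5% CO2; compound 5 h 37 C; LiveBLAzer B/G substrate 2.5 h RT; CellTiter-Glo 30 min RT; luminescence.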

[7] = qHTS assay for small molecule activators of the heat shock response signaling pathway (AID 743210; active means well fitted activation curve with a large enough effect in the signal ratio in the repeat runs, with a control signal flat, not every such curve was filed as active; the % refers to the signal ratio; further: series mostly up to about 63 µM)
How it was run: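 Heat shock element–beta-lactamase HeLa reporter cells; qHTS with compounds for 5 h at 37 C; detection by FRET substrate fluorescence after 2.5 h at RT.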

[8] = qHTS assay to identify small molecule agonists of the peroxisome proliferator-activated receptor delta (PPARd) signaling pathway - cell viability counter screen (AID 743211); further: nearly all actives have a fitted effect of over 55% in size; further: potency means the concentration at half of the fitted maximal effect
How it was run: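 PPARd-bla HEK293H cells (3000/well) were pre-incubated 5 h at 37 C, then exposed to compound for 17 h at 37 C. After 2 h with LiveBLAzer substrate, CellTiter-Glo was added to the same wells; luminescence read after 30 min at room temperature.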

[9] = qHTS assay to identify small molecule antagonists of the peroxisome proliferator-activated receptor delta (PPARd) signaling pathway - cell viability counter screen (AID 743213); further: nearly all actives have a fitted effect of over 50% in size; further: potency means the concentration at half of the fitted maximal effect
How it was run: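 CellTiter-Glo was added to PPARd-bla HEK293H wells following 17 h compound treatment in the presence of 300 nM L165041. Luminescence was recorded after 30 min at room temperature.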

[10] = biological target: Bile acid receptor (Homo sapiens) (UniProt Q96RI1); assay: qHTS assay to identify small molecule antagonists of the farnesoid-X-receptor (FXR) signaling pathway (AID 743217; active means well fitted inhibition curve with a large enough effect in the signal ratio in the repeat runs, not every such curve was filed as active; the % refers to the signal ratio)
Chain of Bile acid receptor (Homo sapiens) (Q96RI1 whole entry, looked up): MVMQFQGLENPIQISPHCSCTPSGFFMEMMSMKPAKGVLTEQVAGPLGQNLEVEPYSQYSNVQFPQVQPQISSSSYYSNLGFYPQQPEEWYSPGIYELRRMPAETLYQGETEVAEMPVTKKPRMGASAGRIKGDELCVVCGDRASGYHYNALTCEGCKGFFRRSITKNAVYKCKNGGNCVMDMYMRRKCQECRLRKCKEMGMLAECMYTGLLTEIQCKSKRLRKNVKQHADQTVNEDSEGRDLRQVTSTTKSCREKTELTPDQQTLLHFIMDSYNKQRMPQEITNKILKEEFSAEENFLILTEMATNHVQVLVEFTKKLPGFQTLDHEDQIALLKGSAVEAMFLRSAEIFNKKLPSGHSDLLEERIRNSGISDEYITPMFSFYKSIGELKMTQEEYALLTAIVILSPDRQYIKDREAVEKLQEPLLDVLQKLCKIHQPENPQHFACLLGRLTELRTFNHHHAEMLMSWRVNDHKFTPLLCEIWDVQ
How it was run: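 Read-out: beta-lactamase FRET fluorescence (LiveBLAzer B/G substrate, 2 h, room temperature) in GeneBLAzer FXR-UAS-bla HEK 293T cells. Compounds were co-dosed with 50 uM chenodeoxycholic acid (final) and incubated 16 h at 37 °C.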

[11] = qHTS assay to identify small molecule agonists of the farnesoid-X-receptor (FXR) signaling pathway - cell viability counter screen (AID 743218); further: nearly all actives have a fitted effect of over 45% in size; further: potency means the concentration at half of the fitted maximal effect
How it was run: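 Luminescence from CellTiter-Glo, read after 30 min at RT, reports viability of GeneBLAzer FXR-UAS-bla HEK 293T cells treated 16 h with compounds in the wells used for the beta-lactamase reporter.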

[12] = biological target: Bile acid receptor (Homo sapiens) (UniProt Q96RI1); assay: qHTS assay to identify small molecule agonists of the farnesoid-X-receptor (FXR) signaling pathway (AID 743220; active means well fitted activation curve with a large enough effect in the signal ratio in the repeat runs, not every such curve was filed as active; the % refers to the signal ratio)
How it was run: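 FXR-UAS-bla HEK 293T cells carrying a UAS-driven beta-lactamase reporter were plated for 5 h at 37C/5% CO2, then exposed to DMSO-dissolved Tox21 10K compounds for 16 h at 37C. A LiveBLAzer B/G FRET substrate was loaded for 2 h at room temperature before fluorescence reading.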

[13] = qHTS assay to identify small molecule antagonists of the farnesoid-X-receptor (FXR) signaling pathway - cell viability counter screen (AID 743221; active means well fitted cell-killing curve with a large enough effect in the repeat runs, not every such curve was filed as active; further: nearly all actives have a fitted effect of over 50% in size)
How it was run: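 GeneBLAzer FXR-UAS-bla HEK 293T cells, compound plus chenodeoxycholic acid (50 uM final), 16 h at 37 C. CellTiter-Glo added to the same wells after the beta-lactamase read; luminescence read after 30 min at room temperature as viability.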

[14] = biological target: Vitamin D3 receptor (Homo sapiens) (UniProt P11473); assay: qHTS assay to identify small molecule agonists of the vitamin D receptor (VDR) signaling pathway (AID 743222; calls by dose curve)
Chain of Vitamin D3 receptor (Homo sapiens) (P11473 whole entry, looked up): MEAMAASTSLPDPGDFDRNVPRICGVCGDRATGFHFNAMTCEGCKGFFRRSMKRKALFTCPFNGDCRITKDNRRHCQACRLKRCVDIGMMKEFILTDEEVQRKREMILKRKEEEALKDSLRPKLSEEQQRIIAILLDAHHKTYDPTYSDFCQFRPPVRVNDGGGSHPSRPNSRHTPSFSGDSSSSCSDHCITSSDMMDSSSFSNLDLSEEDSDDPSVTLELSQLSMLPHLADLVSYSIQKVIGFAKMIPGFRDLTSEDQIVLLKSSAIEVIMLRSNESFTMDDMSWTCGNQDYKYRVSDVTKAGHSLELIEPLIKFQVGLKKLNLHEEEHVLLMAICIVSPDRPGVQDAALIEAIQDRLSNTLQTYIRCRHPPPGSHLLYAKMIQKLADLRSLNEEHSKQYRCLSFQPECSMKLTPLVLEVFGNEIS
How it was run: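 Beta-lactamase reporter readout (LiveBLAzer B/G FRET, 2 h RT) in VDR-bla cells after 16 h compound treatment at 37C, 5% CO2; cells pre-incubated 4 h before pin transfer of DMSO solutions.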

[15] = biological target: Vitamin D3 receptor (Homo sapiens) (UniProt P11473); assay: qHTS assay to identify small molecule antagonists of the vitamin D receptor (VDR) signaling pathway (AID 743223; active means well fitted inhibition curve with a large enough effect in the signal ratio in the repeat runs, not every such curve was filed as active; the % refers to the signal ratio)
How it was run: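 VDR-bla cells were treated with compound plus 3 nM final 1alpha,25-dihydroxyvitamin D3 for 16 h at 37C. Beta-lactamase reporter read by B/G FRET substrate fluorescence after 2 h at room temperature. qHTS format.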

[16] = biological target: Peroxisome proliferator-activated receptor gamma (Homo sapiens) (UniProt P37231); assay: qHTS assay to identify small molecule agonists of the peroxisome proliferator-activated receptor gamma (PPARg) signaling pathway (AID 743094; active means well fitted activation curve with a large enough effect in the signal ratio in the repeat runs, not every such curve was filed as active; the % refers to the signal ratio)
Chain of Peroxisome proliferator-activated receptor gamma (Homo sapiens) (P37231 whole entry, looked up): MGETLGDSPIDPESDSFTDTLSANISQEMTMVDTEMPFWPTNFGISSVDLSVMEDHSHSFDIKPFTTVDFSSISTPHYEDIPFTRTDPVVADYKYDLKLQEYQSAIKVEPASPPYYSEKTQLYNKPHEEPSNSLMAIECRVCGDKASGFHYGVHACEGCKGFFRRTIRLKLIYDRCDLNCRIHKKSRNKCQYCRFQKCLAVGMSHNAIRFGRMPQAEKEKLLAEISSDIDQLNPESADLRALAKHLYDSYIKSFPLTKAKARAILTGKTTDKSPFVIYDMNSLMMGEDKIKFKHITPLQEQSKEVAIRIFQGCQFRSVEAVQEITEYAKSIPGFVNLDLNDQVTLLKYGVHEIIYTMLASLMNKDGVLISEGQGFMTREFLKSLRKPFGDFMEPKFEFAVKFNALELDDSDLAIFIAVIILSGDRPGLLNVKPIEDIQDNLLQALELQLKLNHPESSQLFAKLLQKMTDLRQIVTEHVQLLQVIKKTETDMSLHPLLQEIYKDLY
How it was run: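 HEK293H PPARg-bla cells, 5 h settle at 37C/5% CO2; compound (DMSO) 17 h, 37C; B/G FRET substrate 1 h RT; fluorescence intensity read-out. qHTS format.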

[17] = biological target: Peroxisome proliferator-activated receptor gamma (Homo sapiens) (UniProt P37231); assay: qHTS assay to identify small molecule antagonists of the peroxisome proliferator-activated receptor gamma (PPARg) signaling pathway (AID 743191; calls by dose curve; further: series mostly up to about 63 µM; nearly all actives have a fitted effect of over 30% in size)
How it was run: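 GeneBLAzer PPARg UAS-bla HEK293H cells carrying a UAS-driven beta-lactamase reporter were plated at 3000 cells/well, preincubated 5 h at 37C, then given compound for 17 h at 37C; LiveBLAzer B/G FRET substrate was read after 1 h at room temperature.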

[18] = qHTS assay to identify small molecule antagonists of the peroxisome proliferator-activated receptor gamma (PPARg) signaling pathway - cell viability counter screen (AID 743194); further: nearly all actives have a fitted effect of over 55% in size
How it was run: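 PPARg-UAS-bla HEK293H cells were plated, rested 5 h at 37 C, then treated with compounds plus rosiglitazone (50 nM final) for 17 h at 37 C; viability was then read by CellTiter-Glo luminescence after 30 min at room temperature.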

[19] = biological target: Peroxisome proliferator-activated receptor delta (Homo sapiens) (UniProt Q03181); assay: qHTS assay to identify small molecule antagonists of the peroxisome proliferator-activated receptor delta (PPARd) signaling pathway (AID 743215; active means well fitted inhibition curve with a large enough effect in the signal ratio in the repeat runs, not every such curve was filed as active; the % refers to the signal ratio;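 further: cells stimulated with agonist L165041 at 300 nM final during compound exposure; series mostly up to about 62 µM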)
Chain of Peroxisome proliferator-activated receptor delta (Homo sapiens) (Q03181 whole entry, looked up): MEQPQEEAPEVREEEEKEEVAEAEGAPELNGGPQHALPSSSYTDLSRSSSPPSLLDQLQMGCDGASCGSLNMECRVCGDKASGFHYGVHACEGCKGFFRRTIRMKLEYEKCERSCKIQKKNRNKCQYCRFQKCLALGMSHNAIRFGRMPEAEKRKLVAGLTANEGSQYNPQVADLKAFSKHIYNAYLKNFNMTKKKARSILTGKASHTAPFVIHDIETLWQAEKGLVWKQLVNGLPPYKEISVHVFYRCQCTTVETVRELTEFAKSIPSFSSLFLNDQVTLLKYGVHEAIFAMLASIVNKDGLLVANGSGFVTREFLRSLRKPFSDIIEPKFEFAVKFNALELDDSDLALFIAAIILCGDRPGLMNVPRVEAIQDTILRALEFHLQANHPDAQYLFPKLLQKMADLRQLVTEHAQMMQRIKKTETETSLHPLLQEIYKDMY
How it was run: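 HEK293H GeneBLAzer PPARd UAS-bla reporter cells; cpd + L165041 300 nM final, 17 h 37 C; LiveBLAzer B/G FRET substrate 2 h RT; fluorescence intensity read-out. Antagonist mode.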

[20] = biological target: Peroxisome proliferator-activated receptor delta (Homo sapiens) (UniProt Q03181); assay: qHTS assay to identify small molecule agonists of the peroxisome proliferator-activated receptor delta (PPARd) signaling pathway (AID 743212; calls by dose curve)
How it was run: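 Beta-lactamase reporter read by fluorescence (LiveBLAzer B/G FRET, 2 h, room temperature). Test agents, in DMSO, incubated at 37 C with PPARd-bla HEK293H cells.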

SMILES	Potency [1]	Potency [2]	Potency [3]	Potency [4]	Potency [5]	outcome [6]	outcome [7]	Potency [8]	Potency [9]	outcome [10]	Potency [11]	outcome [12]	Potency [13]	outcome [14]	outcome [15]	Potency [16]	Potency [17]	Potency [18]	outcome [19]	Potency [20]
CC(=O)S[C@H](C(=O)N[C@H]1Cc2ccccc2[C@H]2CCC[C@@H](C(=O)O)N2C1=O)C(C)C	inactive	inactive	inactive	inactive	inactive	inactive	inactive	inactive	inactive	inactive	inactive	inactive	inactive	inactive	inactive					
CCOc1ccc2c(c1)C(C)CC(C)(C)N2 (centres undefined)	inactive		inactive	inactive	inactive	inactive	inactive	inactive	inactive	inactive	inactive	inactive	inactive	inactive	inactive	inactive	inactive	inactive	inactive	
COC(=O)Cc1cccc2ccccc12	inactive	inactive		inactive	inactive	inactive	inactive	inactive	inactive		inactive		inactive	inactive	inactive	inactive			inactive	inactive
CC(=O)OCC(=O)[C@@]1(O)CC[C@H]2[C@@H]3CCC4=CC(=O)C=C[C@]4(C)[C@@]3(F)[C@@H](O)C[C@@]21C	inactive		inactive	inactive	inactive	inactive	inactive	inactive	inactive		inactive		inactive			inactive	inactive	inactive		
CCC[Si](OC)(OC)OC	inactive	inactive	inactive	inactive	inactive	inactive	inactive	inactive		inactive	inactive	inactive	inactive	inactive	inactive				inactive	
CCCCCCOC(=O)c1ccccc1	inactive		inactive		inactive	inactive	inactive	inactive	inactive	inactive	30.9 µM (active)		inactive	inactive	inactive	inactive	inactive	inactive		inactive
C1=COCCC1	inactive		inactive	inactive	inactive	inactive	inactive	inactive	inactive	inactive	inactive	inactive	inactive	inactive	inactive	inactive	inactive	inactive	inactive	inactive
CCCCCCCCOCCCN	inactive	inactive	inactive		54.5 µM (active)	inactive	inactive	49 µM (active)	24.5 µM (active)				inactive	inactive					inactive	inactive
C=CC(=O)NC(C)(C)C	inactive		inactive	inactive	inactive	inactive	inactive	inactive	inactive	inactive		inactive	inactive	inactive	inactive	inactive	inactive	inactive		
